High-throughput results: PubChem BioAssay, National Center for Advancing Translational Sciences (NCATS)
Rab9 promoter act = activates the Rab9 promoter. AID 485297. Huh7 Rab9 promoter-luciferase reporter, luminescence, 24 h. 320,000 compounds, 2.8% hits. Potency, µM (doses to about 9.22 µM), for inactives: at the top dose activation, negative = inhibition, actives largely listed as activators; note: % of control where 0% means no effect; nearly all actives have a fitted effect of over 60% in size
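Using Huh7 cells stably transfected with Rab9 promoter–luciferase, compounds were incubated 24 h at 37 °C, 5% CO2; luciferase luminescence was read 10 min after reagent addition.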
NPC1 promoter act = activates the NPC1 promoter; Huh7 NPC1 promoter luciferase reporter, 24 h; Potency, µM (highest dose often 9.22 µM), without a hit: top-dose activation, actives largely listed as activators; 320,000 compounds, 2.4% hits; AID 485313; note: % of control where 0% means no effect; nearly all actives have a fitted effect of over 60% in size
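Huh7 reporter cells (NPC1 promoter driving luciferase) are dosed with compound for 24 h at 37 °C, 5% CO2; luciferase detection reagent is then added and luminescence measured after 10 min at ambient temperature.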
ELG1 repair inh = inhibitors of ELG1-dependent DNA repair in HEK293T cells | 330,000 compounds, 2.3% hits | Potency, µM (titrated, usually from 46.1 µM), for inactives: at the top dose activity change, negative = inhibition, actives largely listed as inhibitors | AID 504467 | HEK293T ELG1-luciferase reporter, luminescence, 16 h; DNA damage induced by 5-fluorouridine; note: % is set by controls: 0 for no effect and ±100 for the full control effect; nearly all actives have a fitted effect of over 55% in size
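5-Fluorouridine DNA damage + compound/DMSO, 2,000 cells/well, 16 h, 37 °C/5% CO2. ONE-Glo, 30 min RT, luminescence. Readout = decrease in reporter signal.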
FLuc counter = firefly luciferase modulation, counter-screen for miR-21 project; purified FLuc, Km substrates, luminescence inhibition; Potency, µM (titrated, usually from 57.5 µM), without a hit: at the top dose activity change, negative = inhibition, hits mostly inhibitors; 360,000 compounds, 6.9% hits; AID 588342;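 note: plate controls were vehicle for no effect and reference inhibitor for full effect; nearly all actives have a fitted effect of over 55% in size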
Target sequence (P08659 whole entry, looked up): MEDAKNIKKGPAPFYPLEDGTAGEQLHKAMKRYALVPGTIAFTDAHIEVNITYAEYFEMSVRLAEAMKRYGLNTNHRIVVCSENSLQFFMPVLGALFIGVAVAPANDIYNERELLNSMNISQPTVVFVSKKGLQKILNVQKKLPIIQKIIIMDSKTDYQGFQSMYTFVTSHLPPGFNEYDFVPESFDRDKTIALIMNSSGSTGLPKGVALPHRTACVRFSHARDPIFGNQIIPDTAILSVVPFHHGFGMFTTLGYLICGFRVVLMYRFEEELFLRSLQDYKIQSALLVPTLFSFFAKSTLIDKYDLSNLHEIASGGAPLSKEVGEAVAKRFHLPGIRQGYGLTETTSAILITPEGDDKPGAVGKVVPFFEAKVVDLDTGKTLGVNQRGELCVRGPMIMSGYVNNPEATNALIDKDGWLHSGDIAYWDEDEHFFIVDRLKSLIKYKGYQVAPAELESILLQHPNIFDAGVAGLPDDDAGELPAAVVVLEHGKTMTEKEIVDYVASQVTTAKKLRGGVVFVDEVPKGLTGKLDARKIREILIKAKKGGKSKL
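Purified P. pyralis luciferase (10nM final) with 10uM D-luciferin and 10uM ATP (Km levels) in 50mM Tris acetate pH 7.5, 10mM Mg acetate, 0.01% Tween-20, 0.05% BSA; qHTS 6-point titration, ~60 µM downward; luminescence read.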
SMN2 splice up = enhancers of SMN2 splice variant expression; HEK293 SMN2-luciferase splicing reporter, luminescence, 30-36 h; Potency, µM (highest dose often 46.1 µM), without a hit: at the top dose activity change, positive = activation, most hits filed as activators; 210,000 compounds, 2.8% hits; note: % of control where 0% means no effect; nearly all actives have a fitted effect of over 55% in size
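HEK293 cells carry an SMN2 minigene-luciferase reporter in which exon 7 inclusion puts luciferase in frame. Cells were seeded at 2000 cells/well, attached for 10-12 hours, then exposed to compounds for 30-36 hours at 37C before ONE-Glo luminescence.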
ELG1 genotoxic = genotoxicity induction in ELG1-luciferase HEK293T cells | HEK293T ELG1-luciferase reporter, luminescence, 16 h | Potency, µM (titrated, usually from 46 µM), inactives show top-dose activity change, positive = activation, hits mostly activators | 330,000 compounds, 1.3% hits | AID 504466; note: % of control where 0% means no effect; nearly all actives have a fitted effect of over 60% in size
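16 hr compound incubation (37 °C, 5% CO2) of HEK293T cells carrying luciferase-tagged ELG1; luciferase then measured by ONE-Glo luminescence after 30 min at RT.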
Numbers without * were called inactive; ? = inconclusive; . = not tested or not shown; [ ] = remark or other dose. Rows were chosen to be rich in hits. Some 9.3% of all compounds tested hit in one or more screens of this group. Calls come from the whole dose curve; as a rule, active = well fitted curve in the direction sought with a large enough effect; inconclusive = small, poorly fitted or top-dose-only effect, or another doubt; inactive = no such curve, though single readings can be large; an effect the other way counts as inactive or inconclusive. Potency is the fitted concentration of half-maximal effect.

SMILES	Rab9 promoter act	NPC1 promoter act	ELG1 repair inh	FLuc counter	SMN2 splice up	ELG1 genotoxic
Cc1ccc(OCC(=O)N/N=C/c2ccc([N+](=O)[O-])o2)cc1	-1.9%	3.2%	-16.4%	-8.2%	-2.0%	-5.5%
O/N=C(\c1ccccn1)C1CC1c1ccccc1 (stereo unspecified)	0.0%	-2.4%	-0.9%	-10.0%	1.1%	-2.4%
CCCn1ccnc1SCC(=O)Nc1c(C)n(C)n(-c2ccccc2)c1=O	-1.0%	1.6%	15.5%	-1.9%	.	3.5%
Cn1c(=O)c2c(ncn2CCOc2cccc(Br)c2)n(C)c1=O	-11.4%	-8.0%	8.2µM*	-1.3%	.	-12.8%
CCOc1cc(C(=S)N2CCCCC2)ccc1OS(=O)(=O)c1ccc(Br)cc1	-1.2%	0.6%	-2.1%	0.8%	-44.4%	-0.8%
NC(=O)C1CCN(c2nc(-c3ccc4c(c3)OCO4)cs2)CC1	.	.	.	19µM*	.	.
O=C(N/N=C/c1ccc(OC(F)F)cc1)c1ccc(CSc2nc3ccccc3[nH]2)cc1	3.7%	-6.1%	-17.7%	16.9µM*	-5.8%[1.84 µM]	0.4%
COc1ccc(C(=O)Nc2ccccc2C(=O)Nc2cccc(C)n2)cc1	26.3%	?	22.0%	5.36µM*	.	4.0%
O=S(=O)(NC1CCCCCC1)c1cccc(Cl)c1	.	.	-1.4%	.	.	-1.0%
COc1ccccc1NC(=O)C(=O)NCCC1CCCCN1S(=O)(=O)c1ccccc1 (stereo unspecified)	-1.2%	4.2%	?	-10.1%	.	-2.1%
COc1cccc(NC(=O)c2cccc(C(=O)Nc3cccc(OC)c3)c2)c1	9.6%	10.2%	24.9%	-1.0%	.	12.7%
COc1ccc(/C=C(/C#N)C(=O)Nc2ccccc2C)cc1C(=O)O	-3.5%	0.3%	?	-7.0%	5.0%	1.5%
O=c1c2ccccc2ncn1-c1ccc2c(c1)OCCO2	2.82µM*	?	?	?	1.7%	?
CC(C)c1ccc(-c2csc(NC(=O)c3cccs3)c2C(=O)O)cc1	1.6%	19.9%	?	16.9µM*	.	-12.3%
COc1ccc(CN(C)C(C)C(=O)Nc2ccc([N+](=O)[O-])cc2Cl)cc1OC (stereo unspecified)	-10.1%	-0.9%	9.2µM*	-1.2%	-66.2%	-0.2%
Cc1[nH]c2ccccc2c1/C=N/NC(=O)c1ccccc1	-0.8%	0.3%	?	?	.	3.6%
CCOCCCn1c(SCC(=O)NCc2ccco2)nc2c(sc3ccccc32)c1=O	1.4%	5.4%	16.4µM*	-1.7%	-9.7%	-0.7%
c1ccc2sc(NN=C3CCCCCC3)nc2c1	0.224µM*	0.355µM*	?	0.338µM*	4.47µM*	0.461µM*
Cc1ccccc1NC(=O)NCCCN1CCN(C2CCCCC2)CC1	1.3%	-0.1%	7.8%	2.9%	11.2%	-3.6%
COc1ccc(NC(=O)c2oc3ccccc3c2NC(=O)C2CCCO2)cc1OC (stereo unspecified)	?	24.3%	?	?	?	-0.2%
Cc1ccc(C(=O)/C=C/C(=O)O)cc1	0.6%	3.7%	0.5%	?	-22.8%	0.1%
COc1ccc(OC)c(NC(=O)CSc2nc(C)cs2)c1	-3.6%	0.4%	-6.4%	0.4%	-5.2%	-0.3%
O=C(CNC(=O)c1ccco1)NCC(=O)OCC(=O)c1ccc(Cl)c([N+](=O)[O-])c1	8.5%	-0.7%	-4.8%	0.5%	.	-0.3%
O=C(CC1CCCC1)Nc1ccc2c(c1)CCC2	3.55µM*	2.51µM*	?	13.5µM*	?	?
Cc1[nH][nH]c(=O)c1N=Nc1ccc(Cl)cc1	-8.2%	-4.6%	-22.8%	-11.9%	-13.9%	-7.3%
Cc1cccc(C(=O)Nc2cccc(C(=O)Nc3cc(C)ccn3)c2)c1	20.2%	10.4%	-23.9%	26.9µM*	.	-6.3%
